“And” between values parts separate entries of the source, which are not always exact repeats. Identical values can stand only once. Records with an inconclusive call do not appear. More than one record can exist for a structure, and the calls need not agree. The source made the active and inactive calls. Calls come from the whole dose curve; as a rule, active = well fitted activation curve with a large enough effect in the repeat runs; inconclusive = weak or mixed curves; inactive = flat fitted curve, though single readings scatter.
Assay: A CellTox Green Cytotoxicity Assay to monitor cytotoxicity in HepG2 cells - 16 hour (AID 1224876); note: nearly all actives have a fitted effect of over 45% in size
Conditions: CellTox Green fluorescence; series mostly up to 76.8 µM; cytotoxicity increase: at the top concentration
Excerpt: National Center for Advancing Translational Sciences [NCATS]
NIH Chemical Genomics Center [NCGC]
U.S. Environmental Protection Agency [EPA]
National Institutes of Environmental Health Sciences [NIEHS]
National Toxicology Program [NTP]
Cell-based models are critical for drug discovery. Determining the natural cytotoxic effects resulting from test compounds is an essential research activity. A CellTox Green Cytotoxicity Assay to monitor cytotoxicity in real time of continues cell culture during 40 hours of the compound treatment was used to screen Tox21 10K library compounds in HepG2 cells. CellTox Green Cytotoxicity Assay is a nonlytic, homogeneous, biofluorescent method to measure cytotoxicity in cell culture after experimental manipulation. The assay system uses a proprietary asymmetric cyanine dye that is excluded from viable cells but preferentially stains the dead cell's DNA. […] Viable cells produce no appreciable increases in fluorescence. Therefore, the fluorescence signal produced by the binding interaction with dead cell DNA is proportional to cytotoxicity.
The mixture of HepG2 cell suspension and reagents were dispensed at 600cells/6 ul/well in 1536-well tissue culture treated black solid bottom plates using a Multidrop dispenser. After the assay plates were incubated at a 37 C/5% CO2 incubator for 5 hours, 23 nL of compounds dissolved in DMSO, positive and negative controls was transferred to the assay plate by a pintool work station. The plates were incubated at 37 C for 40 hours. The fluorescence intensity were measured at 0h, 8h, 16h, 24h, 32h and 40h time points using ViewLux plate reader during compound treatment.
% is set by controls: 0 for no effect and ±100 for the full control effect; potency is the fitted concentration of half-maximal effect.

Structure (SMILES)	cytotoxicity increase	Potency
CC(=O)SC[C@@H](Cc1ccccc1)C(=O)NCC(=O)OCc1ccccc1	0.568% [at 35.3 µM] (inactive)	
O=C(Oc1ccccc1)c1ccccc1C(=O)Oc1ccccc1	-11.3% (inactive)	
CCCCCCCCNC(C)C(O)c1ccc(SC(C)C)cc1 (stereo not given)		16.9 µM (active)
Cc1cccc(S(=O)(=O)O)c1C	0.137% (inactive)	
NC(=NCCCCCCN=C(N)/N=C(\N)Nc1ccc(Cl)cc1)/N=C(\N)Nc1ccc(Cl)cc1		19.8 µM (active) [middle of 4 runs]
CN1CCC(Nc2ncc3ncnc(Nc4ccc(F)c(Cl)c4)c3n2)CC1		21.3 µM (active)
Cc1ccc(O)c(C(C)(C)C)c1		38.8 µM (active) and 34.7 µM (active)
O=C(Nc1cccc(Cl)c1)OCC#CCCl	6.8% (inactive)	
Nc1ccc2c3c(cccc13)-c1ccccc1-2		39.3 µM (active)
CCCCCCCCCCCCc1ccc(O)cc1		15.5 µM (active)
Cc1oc(-c2ccccc2)nc1CCC(=O)c1ccc(CC2SC(=O)NC2=O)cc1 (stereo not given)	-19% [at 35.3 µM] (inactive)	
CCC(CN)=C(c1ccccc1)c1ccccc1	11.4% [at 35.3 µM] (inactive)	
COc1c(C)c2c(c(O)c1C/C=C(\C)CCC(=O)O)C(=O)OC2	1.5% [at 35.3 µM] (inactive)	
Nc1c2ccccc2nc2ccccc12		inactive and 13.4 µM (active)
Clc1ccc2n[nH]nc2c1	-2.29% (inactive)	
CN(C)[C@@H]1C(=O)C(C(N)=O)=C(O)[C@@]2(O)C(=O)C3=C(O)c4c(O)ccc(Cl)c4[C@@H](O)[C@H]3C[C@@H]12	4.02% [at 35.3 µM] (inactive)	
Cc1c(C)c2c(c(C)c1O)CCC(C)(COc1ccc(CC3SC(=O)NC3=O)cc1)O2 (stereo not given)	18.1% [at 35.3 µM] (inactive)	
Oc1cc2ccccc2c2ccccc12		13.8 µM (active)
N=C1C=CC(=C(c2ccc(N)cc2)c2ccc(N)cc2)C=C1	-44.1% (inactive)	
CC(C)C(C)(C)C(C)(C)C(C)(C)S	-4.28% (inactive)	

Structure (SMILES)	cytotoxicity increase	Potency
CCC(C)(C)C1CCCCC1OC(C)=O (stereo not given)	4.86% (inactive)	
COc1ccc(CN2CCN(C(c3ccc(F)cc3)c3ccc(F)cc3)CC2)c(OC)c1OC	0.841% [at 35.3 µM] (inactive)	
CCCCCCCC/C=C/CCCCCCCC1=NCCN1CCO		21.9 µM (active)
CCOC(=O)/C=C(C)/C=C/C=C(C)/C=C/c1c(C)cc(OC)c(C)c1C	-7.37% [at 35.3 µM] (inactive)	
CCCCCCCCCCCCCCCC[N+](C)(C)CCN(Cc1ccc(OC)cc1)c1ncccn1		9.52 µM (active)
ON=C1CCCC1	0.0991% (inactive)	
NNc1nc(-c2ccccc2)cs1	-7.63% (inactive)	
CCN(C(=O)N(CC)c1ccccc1)c1ccccc1	15.7% (inactive)	
CCC(N)(CO)CO	1.14% (inactive)	
CS(=O)(=O)CCNCc1ccc(-c2ccc3ncnc(Nc4ccc(OCc5cccc(F)c5)c(Cl)c4)c3c2)o1	17.3% [at 35.3 µM] (inactive)	
CC[C@@]1(O)C(=O)OCc2c1cc1n(c2=O)Cc2cc3c(CN(C)C)c(O)ccc3nc2-1		21.3 µM (active)
O=C(c1ccc(F)cc1)C1CCN(CCn2c(=O)[nH]c3ccccc3c2=O)CC1	11.1% [at 35.3 µM] (inactive)	
OC1(c2ccc(Cl)c(C(F)(F)F)c2)CCN(CCCC(c2ccc(F)cc2)c2ccc(F)cc2)CC1		10.7 µM (active)
CCC(Cl)C(Cl)C(Cl)CC(Cl)C(Cl)C(C)Cl (stereo not given)	-25.1% (inactive)	
Oc1ccc(Cl)cc1Sc1cc(Cl)ccc1O	26.3% (inactive)	
Cc1c(C)c2c(c(C)c1OC(=O)CCC(=O)O)CC[C@@](C)(CCC[C@H](C)CCC[C@H](C)CCCC(C)C)O2	-2.61% (inactive)	
CO[Si](CCCNc1ccccc1)(OC)OC	-1.24% (inactive)	
O=C(Nc1ccc(Oc2ccc(Cl)cc2)c(Cl)c1)c1cc(I)cc(I)c1O	-0.597% [at 35.3 µM] (inactive)	
CC(C)CCCCCCCCCCCCCCC(=O)O	-2.13% (inactive)	
CCCC(c1cc(C(C)(C)C)c(O)cc1C)c1cc(C(C)(C)C)c(O)cc1C		44.2 µM (active)

— PubChem BioAssay (Tox21)
